Source: PubChem BioAssay
Only some compounds are listed: those with a hit (about 5.2% of all), similar ones and a draw of the others.
rTrxR1 inhibitor = rat TrxR1 inhibition. O89049. recombinant rTrxR1, NADPH fluorescence consumption, selenite substrate. Potency, µM (series often up to 114 µM), without a hit: at the highest dose activity change, negative = inhibition, most hits filed as inhibitors. 1% of 390,000 active. AID 588453; also: nearly all actives have a fitted effect of over 65% in size
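Rat TrxR1 (90 nM in the dispensed reagent) was pre-reduced with 400 uM NADPH for 5 min at room temperature, then incubated with compound for 15 min. After 400 uM selenite was added, NADPH fluorescence (Ex 340/Em 450 nm) was followed for 8 min.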
TrxR1 substrate = is turned over as a substrate by rat TrxR1. purified TrxR1 substrate turnover, NADPH consumption readout. AID 588456. Potency, µM (top dose mostly 114 µM), inactives show at the top dose activity change, negative = substrate turnover. 0.01% of 390,000 active; also: nearly all actives have a fitted effect of over 50% in size
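Rat TrxR1, dispensed at 90 nM, was prereduced with 400 uM NADPH (final) for 5 min at ~22 deg C, then incubated with compound 15 min before 400 uM selenite. A first-read NADPH fluorescence drop versus no-compound background flagged substrates.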
mIDH1 inhibitor = human IDH1 R132H inhibition | Potency, µM (titrated, usually from 76.6 µM), without a hit: at the highest dose activity change, negative = inhibition, usual class: inhibitors | 0.093% of 390,000 active | O75874 | IDH1-R132H enzyme, NADPH consumption, diaphorase/resazurin fluorescence | AID 602179; also: nearly all actives have a fitted effect of over 65% in size
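IDH1-R132H (0.5 ug/mL dispensed) in pH 7.5 Tris buffer was preincubated 30 min with compound, then given a substrate mix of 0.016 mM NADPH and 2 mM alpha-KG for 80 min at room temperature; remaining NADPH was read by diaphorase/resazurin fluorescence.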
VDR inh = vitamin D3 receptor (human) inhibition; P11473; VDR-SRC2-3 peptide fluorescence polarization, 2 h; Potency, µM, for inactives: max response, negative = inhibition, actives largely listed as inhibitors; 0.93% of 400,000 active
Target sequence (P11473 whole entry, looked up): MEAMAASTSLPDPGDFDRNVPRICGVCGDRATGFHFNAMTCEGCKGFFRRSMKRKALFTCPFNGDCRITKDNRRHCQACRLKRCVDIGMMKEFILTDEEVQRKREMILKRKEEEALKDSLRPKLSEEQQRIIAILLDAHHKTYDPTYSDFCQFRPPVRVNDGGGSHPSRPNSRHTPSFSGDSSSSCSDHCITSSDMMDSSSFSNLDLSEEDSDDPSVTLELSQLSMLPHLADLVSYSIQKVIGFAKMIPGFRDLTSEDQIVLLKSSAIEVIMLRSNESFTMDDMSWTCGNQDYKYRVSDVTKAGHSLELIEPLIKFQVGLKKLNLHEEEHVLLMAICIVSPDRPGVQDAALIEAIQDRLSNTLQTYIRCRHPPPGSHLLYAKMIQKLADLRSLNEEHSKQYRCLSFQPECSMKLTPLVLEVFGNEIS
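Two reagent solutions held at 4 deg C in the dark were dispensed, compounds pinned at 23 nl, and the mixture incubated 2 h at room temperature. Read-out: fluorescence polarization of VDR–SRC2-3 peptide binding.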
PLK1 PBD inh = PLK1 (human) polo-box domain binding inhibition; 2.8% of 360,000 active; AID 720504; Plk1 PBD binding of FITC phosphopeptide, fluorescence polarization; P53350; Potency, µM, inactives show max response, negative = inhibition, most hits filed as inhibitors; also: series mostly up to about 57 µM; nearly all actives have a fitted effect of over 65% in size
Sfp PPTase inh = inhibitors of Bacillus subtilis Sfp phosphopantetheinyl transferase; 3.5% of 310,000 active; Q9F4F7; Biochemical Sfp PPTase activity, qHTS; Potency, µM, for inactives: largest response in the series, negative = inhibition, most hits filed as inhibitors;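 also: the enzyme is Sfp with the accession as filed and its product quenches rhodamine fluorescence; 0% = enzyme reaction without inhibitor and -100% = no enzyme wells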
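Buffer: 50 mM Hepes-Na pH 7.6, 10 mM MgCl2, 0.01% Nonidet P-40, 0.01% BSA. Enzyme 15 nM, pre-exposed to compound 15 min; substrates then added and fluorescence change tracked over 30 min.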
Starred values were filed as active, the others as inactive; ? = inconclusive; nt = not tested or not shown; ! = a repeat was not active; [ ] = dose if it differs, or a comment. Calls follow the shape of the dose curve; as a rule, active = well fitted curve in the direction sought with a large enough effect; inconclusive = small, poorly fitted or top-dose-only effect, or another doubt; inactive = no such curve, though single readings can be large; an effect the other way counts as inactive or inconclusive. Unless noted, % is scaled to controls: 0 for no effect and ±100 for the full control effect; potency is read from the fitted curve at half-maximal effect.

SMILES | rTrxR1 inhibitor | TrxR1 substrate | mIDH1 inhibitor | VDR inh | PLK1 PBD inh | Sfp PPTase inh
COc1ccc2c(c1)nc(SCC(C)O)n2C (configuration not stated) | -4% | -5% | 5% | -10% | -8% | 3%
CCOC(=O)c1ccccc1NC(=O)c1ccccc1SC | 20% | -4%[57.1 µM] | 8% | -7% | -10% | -25%
COc1ccccc1NC(=O)C1=C(C)NC(=O)NC1c1ccccc1[N+](=O)[O-] (configuration not stated) | 31%[57.1 µM] | 12%[57.1 µM] | -6% | nt | -15% | 3.5µM*
O=C1OCCN1/N=C\c1ccc([N+](=O)[O-])o1 | nt | nt | nt | -10% | nt | 6%
COC(=O)c1ccc(NC(=O)C(=O)NCC2CCCO2)cc1 (configuration not stated) | 12% | -2% | 0% | -30% | 30µM* | 4%
COc1ccc(NC(=O)c2cc(-c3ccc(C)o3)nc3ccccc23)cc1OC | 28µM* | 8%[57.1 µM] | 0% | -25% | ? | 22µM*
CN(C)C(CNC(=O)C1CCN(S(=O)(=O)c2ccccc2)CC1)c1ccccc1 (configuration not stated) | -19% | -10% | -3% | -16% | 34µM* | 5%
COc1ccc(/C=C2\C(=O)NC(=O)c3ccccc32)cc1OC | -22%[11.4 µM] | -6%[11.4 µM] | 2% | ? | 4.7µM* | nt
C/C(CCC(=O)O)=N/Nc1ccc([N+](=O)[O-])cc1[N+](=O)[O-] | ? | -21% | -1% | -3% | -7% | -3%
O=C(O)c1ccc(-c2c3nc(c(-c4ccc(C(=O)O)cc4)c4ccc([n-]4)c(-c4ccc(C(=O)O)cc4)c4nc(c(-c5ccc(C(=O)O)cc5)c5ccc2[n-]5)C=C4)C=C3)cc1.[Mn+3] | nt | nt | nt | 11% | nt | -23%
CCOc1ccc(CNC(=S)N/N=C\c2ccc([N+](=O)[O-])cc2)cc1 | -9% | -2% | 8% | -8% | 1% | 56µM*
COc1cc(C(=O)N2CCCCCCC2)cc(OC)c1OC | nt | nt | nt | 10% | nt | 10%
O=C(COC(=O)/C=C/c1cccs1)Nc1nc(-c2ccccc2)cs1 | 56µM* | 1% | 9% | -10% | -16% | 5%
CCS(=O)(=O)N1CCc2cc(C(=O)Nc3cccc(C)c3C)ccc21 | 5% | -8% | -4% | 13% | nt | nt
CC1=CC(=Nc2c(C)n(C)n(-c3ccccc3)c2=O)C=CC1=O | nt | nt | nt | nt | nt | 8.9µM*
Cc1noc(C)c1-c1nc(N(C)Cc2ccco2)c2ccccc2n1 | nt | nt | nt | 28µM* | nt | 79µM*
O=C1c2ccccc2C(=O)N1c1nc(-c2cccs2)cs1 | -12%[57.1 µM] | -3% | 2% | 11% | -25% | 25µM*
COc1ccc(-c2c(-c3ccc(OC)c(C)c3O)n[nH]c2C)cc1 | 26% | -4% | -9% | -11% | -17% | 20%
CC(C)Cn1cnc2c1c(=O)n(CC(=O)NC(=O)NC(C)(C)C)c(=O)n2Cc1ccccc1 | 15% | -1%[57.1 µM] | -13% | -21% | -15% | 16%
Cn1c(=O)c2sccc2n2c(CCC(=O)N3CCN(c4ccc(F)cc4)CC3)nnc12 | 20% | 7% | nt | -3% | nt | nt
CCOc1ccccc1/C=N/n1c(COc2ccccc2)n[nH]c1=S | -29% | -9% | 3% | -15% | ? | 35µM*
COc1cc(C#N)ccc1OCC(=O)Nc1cccc(S(=O)(=O)N2CCCC2)c1 | 7% | -1% | 1% | -1% | -6% | 14%
CCN(CC(=O)Nc1cccc(C(C)=O)c1)S(=O)(=O)c1ccc(OC)cc1 | -1%[57.1 µM] | 5%[57.1 µM] | -3% | 4% | -3% | 15%
CC(=O)c1cccc(NC(=O)C2Cc3c(-c4cccc(F)c4)ccnc3O2)c1 (configuration not stated) | nt | nt | nt | nt | -9% | nt
NC(=O)c1c(NC(=S)Nc2ccccc2)sc2c1CCCC2 | ? | 2%[57.1 µM] | 2% | ? | 6.7µM* | 56µM*
SMILES | rTrxR1 inhibitor | TrxR1 substrate | mIDH1 inhibitor | VDR inh | PLK1 PBD inh | Sfp PPTase inh
Cc1ccc2c(C)cc(=S)[nH]c2c1 | 2% | -3%[57.1 µM] | -5% | -13% | ? | 6%
CC(=O)C1=C(O)C(=O)N(C)C1c1ccccc1[N+](=O)[O-] (configuration not stated) | -22% | 12% | -27% | ? | 27µM* | 71µM*
O=c1c2c3c(sc2nc2n1CCCCC2)CCCC3 | -14% | -5% | 3% | -16% | 27µM* | 32µM*
CCN1CCc2c(OCC(=O)N3N=C(c4cccs4)CC3c3ccc(F)cc3)cccc2C1=O (configuration not stated) | 12% | 33% | -2% | -22% | 0% | ?
CCOCCC(=O)Nc1ccc2c(c1)c(=O)n(C)n2Cc1cccc(C(F)(F)F)c1 | nt | nt | nt | nt | -3% | nt
O=C(O)c1ccc(N/N=C/C(Br)=C/c2ccccc2)cc1 | 32µM* | -15% | 4% | -9% | ? | ?
CCc1nc2ccc(C(=O)NCc3ccco3)cc2nc1CC | ? | 1% | 1% | 1% | -7% | 35µM*
CCOC(=O)c1c(/N=C/c2cc([N+](=O)[O-])ccc2O)sc(C)c1C | -3% | 0% | 0% | 5% | 8% | 40µM*
C#CCOc1ccccc1/C=N/NC(=O)c1ccccc1OCc1ccccc1 | 20% | -3% | 0% | -20% | -3% | -14%
CC(C)CCC[C@@H](C)[C@H]1CC[C@H]2[C@@H]3CC[C@@H]4C[C@H](O)CC[C@]4(C)[C@H]3CC[C@]12C | nt | nt | nt | -11% | nt | -7%
COc1ccc(CCNc2nc(C)cc(=O)[nH]2)cc1OC | 3% | 8% | 7% | 3% | 3% | nt
Cc1sc(NC(=O)CCS(=O)(=O)c2ccccc2)c(C#N)c1C | -8% | -5% | 3% | 89µM* | 13µM* | nt
COc1ccc(NC(=O)c2ccco2)cc1NC(=O)c1cc(Cl)ccc1OC | 16% | 14% | 12% | -23% | nt | nt
O=C(CSc1cn(CC(=O)N2CCCCC2)c2ccccc12)NCC1CCCO1 (configuration not stated) | 28%[57.1 µM] | 9%[57.1 µM] | 5% | ? | 27µM* | 14%
CCOC(=O)c1c(NC(=O)c2cccs2)sc2c1CCCC2 | 6%[57.1 µM] | 53% | 13% | -9% | -4% | 16%
Cc1ccc(S(=O)(=O)N2CCN=C2SCc2ccccc2)cc1 | 24% | -4% | 15% | -26% | 30µM* | -18%
CCOCCc1nn2c(=O)cc(COC(=O)Cc3ccccc3)nc2s1 | 3%[57.1 µM] | -1%[57.1 µM] | 0% | -12% | nt | nt
N#Cc1ccccc1CSc1ccc(-c2nc3ccccc3[nH]2)cn1 | 13% | 7% | -2% | 3% | ? | 4.5µM*
COC(=O)C1C(=O)NC(SC)=C(C#N)C1c1ccccc1 (configuration not stated) | -13% | -9% | 3% | 7% | -14% | 14%
COC(=O)c1nc(NC(=O)C(C)C)n[nH]1 | -22% | -3% | 1% | 7% | 21µM* | 22µM*
